Measured values from article doi:10.1101/2024.03.05.583629.

biological target: pT7_6His-AlfaTag-HOXD13 (human, UniProt P35453 263-343); test: PADIT-seq; details: dsDNA, one strand shown
Sequence (P35453 263-343): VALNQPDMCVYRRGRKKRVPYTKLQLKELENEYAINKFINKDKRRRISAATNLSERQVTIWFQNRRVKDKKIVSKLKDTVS

Sequence | binding signal [log2FC]
CTCGAGGATATCAAGATCTGGCCTCGGCGGCGTAAAAGGAACCTCTAGCTAGCCGACTCACTATAGGGATAATCGCCCTGAGCAAAGACC | 0.246 ± 0.0968
CTCGAGGATATCAAGATCTGGCCTCGGCGCCCTAAAAGGAACCTCTAGCTAGCCGACTCACTATAGGGATAATCGCCCTGAGCAAAGACC | 0.248 ± 0.0833
CTCGAGGATATCAAGATCTGGCCTCGGCCTACTAAAAGGAACCTCTAGCTAGCCGACTCACTATAGGGATAATCGCCCTGAGCAAAGACC | 1.25 ± 0.0954
CTCGAGGATATCAAGATCTGGCCTCGGCGATATAAAAGGAACCTCTAGCTAGCCGACTCACTATAGGGATAATCGCCCTGAGCAAAGACC | 1.99 ± 0.0693
CTCGAGGATATCAAGATCTGGCCTCGGCATTTTAGAAGGAACCTCTAGCTAGCCGACTCACTATAGGGATAATCGCCCTGAGCAAAGACC | 0.382 ± 0.0937
CTCGAGGATATCAAGATCTGGCCTCGGCTTGATAAAAGGAACCTCTAGCTAGCCGACTCACTATAGGGATAATCGCCCTGAGCAAAGACC | 0.619 ± 0.0899
CTCGAGGATATCAAGATCTGGCCTCGGCGTTTTATAGGGAACCTCTAGCTAGCCGACTCACTATAGGGATAATCGCCCTGAGCAAAGACC | 3.33 ± 0.0804
CTCGAGGATATCAAGATCTGGCCTCGGCATTTTACTGGGAACCTCTAGCTAGCCGACTCACTATAGGGATAATCGCCCTGAGCAAAGACC | 2.8 ± 0.0813
CTCGAGGATATCAAGATCTGGCCTCGGCTTTTTAATCGGAACCTCTAGCTAGCCGACTCACTATAGGGATAATCGCCCTGAGCAAAGACC | 1.1 ± 0.0911
CTCGAGGATATCAAGATCTGGCCTCGGCATTTTATGCGGAACCTCTAGCTAGCCGACTCACTATAGGGATAATCGCCCTGAGCAAAGACC | 2.23 ± 0.0779
CTCGAGGATATCAAGATCTGGCCTCGGCCATATAAAAGGAACCTCTAGCTAGCCGACTCACTATAGGGATAATCGCCCTGAGCAAAGACC | 2.76 ± 0.0974
CTCGAGGATATCAAGATCTGGCCTCGGCCGTTTAAAAGGAACCTCTAGCTAGCCGACTCACTATAGGGATAATCGCCCTGAGCAAAGACC | 1.9 ± 0.069
CTCGAGGATATCAAGATCTGGCCTCGGCTTTTTAACTGGAACCTCTAGCTAGCCGACTCACTATAGGGATAATCGCCCTGAGCAAAGACC | 1.56 ± 0.107
CTCGAGGATATCAAGATCTGGCCTCGGCCTGATAAAAGGAACCTCTAGCTAGCCGACTCACTATAGGGATAATCGCCCTGAGCAAAGACC | 1.73 ± 0.0914
CTCGAGGATATCAAGATCTGGCCTCGGCCTTTTACAGGGAACCTCTAGCTAGCCGACTCACTATAGGGATAATCGCCCTGAGCAAAGACC | 2.83 ± 0.0828
CTCGAGGATATCAAGATCTGGCCTCGGCTTTTTATTAGGAACCTCTAGCTAGCCGACTCACTATAGGGATAATCGCCCTGAGCAAAGACC | 3.3 ± 0.0796
CTCGAGGATATCAAGATCTGGCCTCGGCTTTTTACCGGGAACCTCTAGCTAGCCGACTCACTATAGGGATAATCGCCCTGAGCAAAGACC | 0.978 ± 0.0873
CTCGAGGATATCAAGATCTGGCCTCGGCACTGTAAAAGGAACCTCTAGCTAGCCGACTCACTATAGGGATAATCGCCCTGAGCAAAGACC | 1.95 ± 0.0803
CTCGAGGATATCAAGATCTGGCCTCGGCGGCATAAAAGGAACCTCTAGCTAGCCGACTCACTATAGGGATAATCGCCCTGAGCAAAGACC | 0.675 ± 0.0684
CTCGAGGATATCAAGATCTGGCCTCGGCTGGATAAAAGGAACCTCTAGCTAGCCGACTCACTATAGGGATAATCGCCCTGAGCAAAGACC | -0.165 ± 0.087
CTCGAGGATATCAAGATCTGGCCTCGGCCGGGTAAAAGGAACCTCTAGCTAGCCGACTCACTATAGGGATAATCGCCCTGAGCAAAGACC | -0.304 ± 0.0906
CTCGAGGATATCAAGATCTGGCCTCGGCATTTTACTAGGAACCTCTAGCTAGCCGACTCACTATAGGGATAATCGCCCTGAGCAAAGACC | 3.18 ± 0.0699
CTCGAGGATATCAAGATCTGGCCTCGGCGTTTTAGTTGGAACCTCTAGCTAGCCGACTCACTATAGGGATAATCGCCCTGAGCAAAGACC | 0.145 ± 0.11
CTCGAGGATATCAAGATCTGGCCTCGGCGTTTTAACCGGAACCTCTAGCTAGCCGACTCACTATAGGGATAATCGCCCTGAGCAAAGACC | -0.0101 ± 0.0939
CTCGAGGATATCAAGATCTGGCCTCGGCTGAATAAAAGGAACCTCTAGCTAGCCGACTCACTATAGGGATAATCGCCCTGAGCAAAGACC | 0.859 ± 0.0895
CTCGAGGATATCAAGATCTGGCCTCGGCCTCTTAAAAGGAACCTCTAGCTAGCCGACTCACTATAGGGATAATCGCCCTGAGCAAAGACC | 2.2 ± 0.0925
